# Rows were chosen to be rich in hits. Some 3.4% of all compounds tested hit in one or more screens of this group.
# GPR151 activ: activators of human GPR151, primary screen, cell-based, PathHunter beta-arrestin, luminescence; G-protein coupled receptor 151 (Homo sapiens), Q8TDV0; PathHunter beta-arrestin GPR151 cells; activation, % at 11.2 µM; 650,000 tested, 1% active; in the data active = activation above about 4.9%
# FBW7 act: FBW7 E3 ligase activators, primary screen, biochemical, AlphaScreen, human; F-box/WD repeat-containing protein 7 (Homo sapiens), Q969H0; AlphaScreen FBW7–phospho-cyclin E peptide binding, activator screen; normalized activity (activation), % at 26.1 µM; 650,000 tested, 0.13% active; AID 1259310, 2017; in the data active = normalized activity above about 1.9%;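 note: purified mutant Fbw7 with reduced substrate affinity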
# MITF primary: MITF inhibitors, primary screen, biochemical, AlphaScreen, human; Microphthalmia-associated transcription factor (Homo sapiens), O75030; AlphaScreen MITF homodimerization, bead proximity signal; inhibition, % at 2.6 µM; 650,000 tested, 0.91% active; in the data active = inhibition above about 50%
# TEAD-YAP block: TEAD-YAP interaction inhibition, primary screen, TEAD-YAP interaction inhibitor project, luminescence, HEK-TIYL cells | inhibition, % at 9.12 µM | 640,000 tested, 1.4% active | AID 1259422, 2018 | TEAD-Gal4/YAP UAS-luciferase luminescence; in the data active = inhibition above about 32%
# Numbers stand for hits; 0 = inactive.
SMILES,GPR151 activ,FBW7 act,MITF primary,TEAD-YAP block
COc1ccc(S(=O)(=O)N2c3cc(C)ccc3C(C)=CC2(C)C)cc1,0,0,0,63
C=CCN(CC=C)Cc1cc(O)c(CN(CC=C)CC=C)cc1O,0,0,53.2,0
N#CC(C#N)C(C#N)(C#N)C1CCCC1=O (configuration not stated),0,0,78.3,0
CSc1nnc(C)c(=O)n1COC(=O)c1ccc(F)c(F)c1,0,0,0,0
Fc1cccc(-c2cnc3ccc(NCCc4cccnc4)nn23)c1,0,0,0,65
Cc1ccccc1CC(C1CCN(C(=O)CCC(N)=O)CC1)N(C)C(=O)Cn1cccn1 (configuration not stated),0,0,0,0
Cc1nc(NC(C)c2ccccc2)cc(-c2cncc(Br)c2)n1 (configuration not stated),0,0,0,0
O=C(CSc1n[nH]c(-c2ccncc2)n1)c1ccc(O)c(O)c1,0,0,99.2,0
Cc1cccc(N(C)S(=O)(=O)c2ccc3c(c2)oc(=O)n3C)c1,0,0,0,46
Cc1cccc(CCN(C(=O)c2csnn2)C(C(=O)NC(C)(C)C)c2ccccn2)c1 (configuration not stated),0,0,0,0
COC(=O)c1ccc(N/C=C2/CCc3ccccc3C2=O)cc1,0,0,0,68
COc1ccccc1C(=O)NN1C(=O)CCC1=O,0,0,0,0
CCOc1cc(/C=C2\C(=O)ON=C2c2ccccc2)ccc1OCc1ccccc1,0,0,57,0
c1ccc(-c2nc(NC3CC3)cc(-c3cccnc3)n2)nc1,0,0,0,44
CC1=C([N+](=O)[O-])CS(=O)(=O)/C1=C\c1ccccc1,0,0,0,0
COc1ccccc1C(=O)NNC(=S)NC(=O)c1ccc(Cl)cc1Cl,0,5.1,0,0
CC(=O)c1ccc(NC(=O)CSc2nc3ccc(NC(=O)c4ccc(Cl)cc4)cc3s2)cc1,0,0,0,0
CCOc1ccc(NC(=O)c2ccc(F)c(S(=O)(=O)N3CCC(C)CC3)c2)cc1,0,0,0,0
O=C(/C=C/c1ccco1)NC(=S)Nc1ccc(NC(=O)c2ccco2)cc1,0,0,0,68.8
COc1ccc(-n2nc(C(=O)NCC(=O)NCCc3ccc(OC)c(OC)c3)c3ccccc3c2=O)cc1Cl,0,0,0,38
Cc1ccc(-n2ncc3c(NC(C)(C)C)ncnc32)cc1,0,0,0,48.6
CC(C)CNc1ncnc2ccccc12,0,0,0,0
Cc1ccccc1CN1CCN(Cc2cccc3ccccc23)CC1,0,0,79,0
O=C(CCl)Nc1cccc(C(F)(F)F)c1,0,0,0,34
CCn1nc(-c2ccc(OC)cc2)c2c(=O)n(C)c(=O)[nH]c21,0,0,0,0
SMILES,GPR151 activ,FBW7 act,MITF primary,TEAD-YAP block
CCNc1nc(NCC)n2c(SCC(=O)Nc3cc(=O)n(C)c(=O)n3C)nnc2n1,0,0,73.2,0
Cc1sc(NC(=O)c2cnccn2)nc1-c1ccc2c(c1)CCN2C(=O)C1CCCCC1,0,0,0,0
O=C1CCCN1CCCNc1nc(Nc2ccncn2)nc2c1ncn2-c1ccccc1,0,0,0,38
CCc1ccc(NS(=O)(=O)c2ccc3[nH]cc(C(=O)N4CCCCC4)c(=O)c3c2)cc1,0,0,0,0
Oc1ccc(C2=Nn3c(nnc3-c3ccccc3Br)SC2)cc1O,0,0,0,52
Cc1cc(OCC(=O)Nc2ccncc2)cc(C)c1Br,0,0,0,33
COc1cccc(CN2CCN(S(=O)(=O)c3cccc([N+](=O)[O-])c3)CC2)c1,0,0,0,0
O=C(NCCCN1CCOCC1)C(Cc1ccccc1)NS(=O)(=O)c1ccc(Cl)cc1 (configuration not stated),0,2.4,0,0
O=C(Nc1ccc(Nc2cc(-n3ccnc3)ncn2)cc1)c1cccc2ccccc12,0,0,0,34
CNC(=O)/C(C#N)=C/c1c(Oc2cccc(C)c2C)nc2c(C)cccn2c1=O,0,0,0,34.9
Cc1ccc(C(=O)Nc2ccc(C(=O)N3CCCCC3)cc2)cc1,0,3.4,0,0
CCN(CC)C(=O)c1c(NC(=O)c2ccco2)sc2c1CCC(C(C)(C)C)C2 (configuration not stated),0,0,0,0
COc1cccc(C(=O)NCCc2cc3ccc(C)cc3[nH]c2=O)c1OC,0,0,0,0
COc1ccc(Cc2cc(C(=O)NCC(C)C)on2)cc1,0,0,0,0
Fc1ccccc1-c1cnn2c(NCCc3cccnc3)ccnc12,0,0,0,91.0
Cc1cccc(-c2nc3ccccc3c(=O)n2NC(=O)c2cc(Cl)ccc2[N+](=O)[O-])c1,0,0,0,0
COc1ccccc1C(=O)NNC(=O)c1cnccn1,0,0,0,0
CCOC(=O)N1CCN(c2c(NCc3ccccc3)c(=O)c2=O)CC1,0,0,0,56
